Measurements reported in PubChem BioAssay (EPA / NIEHS).
Inconclusive results are not listed. Calls of active or inactive are those of the source. The calls were made as follows: active = hit-call score of the fitted dose curve at least 0.9, where 1 is the maximum; inconclusive = response in the unintended direction; inactive = score below 0.9.

Experiments:
[1] = target: human Phosphodiesterase 5 (PDE5), PDE5A (gene 8654) (UniProt O76074); experiment: NVS_ENZ_hPDE5: NovaScreen (NVS) Enzymatic Assay for human Phosphodiesterase 5 (PDE5) (AID 2283194)
Method: (§1) NVS_ENZ_hPDE5 is a biochemical, single-readout assay that uses extracted gene-proteins in a cell-free assay. Measurements were taken 1 hour after chemical dosing in a 384-well plate.NVS_ENZ_hPDE5 is one of one assay component(s) measured or calculated from the NVS_ENZ_hPDE5 assay. It is designed to make measurements of enzyme activity, a form of enzyme reporter, as detected with fluorescence intensity signals by Fluorescence and electrophoretic mobility shift technology.Data from the assay component NVS_ENZ_hPDE5 was analyzed into 1 assay endpoint. This assay endpoint, NVS_ENZ_hPDE5, was analyzed in the positive analysis fitting direction relative to DMSO as the negative control and baseline of activity. Using a type of enzyme reporter, loss-of-signal activity can be used to understand changes in the enzymatic activity as they relate to the gene PDE5A. Furthermore, this assay endpoint can be referred to as a primary readout, because this assay has produced multiple assay endpoints where this one serves a enzymatic activity function. To generalize the intended target to other relatable targets, this assay endpoint is annotated to the esterase intended target family, where the subfamily is phosphodiesterase. […]

[2] = target: sheep Cyclooxygenase-1 (Cox1), PTGS1 (gene 443551) (UniProt P05979); experiment: NVS_ENZ_oCOX1: NovaScreen (NVS) Enzymatic Assay for sheep Cyclooxygenase-1 (Cox1) (AID 2283239);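 also: actives reduce cyclooxygenase activity so potencies are for inhibitors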
sheep Cyclooxygenase-1 (Cox1), PTGS1 (gene 443551), sequence (P05979 whole entry, looked up): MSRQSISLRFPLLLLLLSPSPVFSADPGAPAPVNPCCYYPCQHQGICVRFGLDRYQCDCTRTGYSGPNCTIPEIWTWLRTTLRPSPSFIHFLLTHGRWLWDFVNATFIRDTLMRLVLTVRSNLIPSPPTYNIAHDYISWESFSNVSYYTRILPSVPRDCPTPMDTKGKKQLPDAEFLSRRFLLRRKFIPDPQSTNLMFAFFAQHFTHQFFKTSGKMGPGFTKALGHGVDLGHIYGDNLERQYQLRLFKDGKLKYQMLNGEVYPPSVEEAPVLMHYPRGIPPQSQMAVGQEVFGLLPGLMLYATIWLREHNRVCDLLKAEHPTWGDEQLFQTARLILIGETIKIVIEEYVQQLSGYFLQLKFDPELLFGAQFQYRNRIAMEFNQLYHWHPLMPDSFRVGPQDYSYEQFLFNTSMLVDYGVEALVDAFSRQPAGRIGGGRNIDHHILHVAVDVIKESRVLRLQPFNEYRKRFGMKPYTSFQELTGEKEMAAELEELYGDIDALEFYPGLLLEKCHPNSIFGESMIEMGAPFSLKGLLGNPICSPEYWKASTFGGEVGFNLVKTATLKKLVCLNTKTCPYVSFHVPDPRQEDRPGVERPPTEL
How it was run: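 Colorimetric enzyme readout using sheep seminal-vesicle cyclooxygenase-1, measured 0.66 h post-dosing. Single-concentration duplicates at 25 uM first, then concentration series for actives, with DMSO as baseline and plate controls.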

[3] = target: human Vascular Endothelial Growth Factor Receptor 1 (VEGFR1), FLT1 (gene 2321) (UniProt P17948); experiment: NVS_ENZ_hVEGFR1: NovaScreen (NVS) Enzymatic Assay for human Vascular Endothelial Growth Factor Receptor 1 (VEGFR1) (AID 2283226)
human Vascular Endothelial Growth Factor Receptor 1 (VEGFR1), FLT1 (gene 2321), sequence (P17948 whole entry, looked up): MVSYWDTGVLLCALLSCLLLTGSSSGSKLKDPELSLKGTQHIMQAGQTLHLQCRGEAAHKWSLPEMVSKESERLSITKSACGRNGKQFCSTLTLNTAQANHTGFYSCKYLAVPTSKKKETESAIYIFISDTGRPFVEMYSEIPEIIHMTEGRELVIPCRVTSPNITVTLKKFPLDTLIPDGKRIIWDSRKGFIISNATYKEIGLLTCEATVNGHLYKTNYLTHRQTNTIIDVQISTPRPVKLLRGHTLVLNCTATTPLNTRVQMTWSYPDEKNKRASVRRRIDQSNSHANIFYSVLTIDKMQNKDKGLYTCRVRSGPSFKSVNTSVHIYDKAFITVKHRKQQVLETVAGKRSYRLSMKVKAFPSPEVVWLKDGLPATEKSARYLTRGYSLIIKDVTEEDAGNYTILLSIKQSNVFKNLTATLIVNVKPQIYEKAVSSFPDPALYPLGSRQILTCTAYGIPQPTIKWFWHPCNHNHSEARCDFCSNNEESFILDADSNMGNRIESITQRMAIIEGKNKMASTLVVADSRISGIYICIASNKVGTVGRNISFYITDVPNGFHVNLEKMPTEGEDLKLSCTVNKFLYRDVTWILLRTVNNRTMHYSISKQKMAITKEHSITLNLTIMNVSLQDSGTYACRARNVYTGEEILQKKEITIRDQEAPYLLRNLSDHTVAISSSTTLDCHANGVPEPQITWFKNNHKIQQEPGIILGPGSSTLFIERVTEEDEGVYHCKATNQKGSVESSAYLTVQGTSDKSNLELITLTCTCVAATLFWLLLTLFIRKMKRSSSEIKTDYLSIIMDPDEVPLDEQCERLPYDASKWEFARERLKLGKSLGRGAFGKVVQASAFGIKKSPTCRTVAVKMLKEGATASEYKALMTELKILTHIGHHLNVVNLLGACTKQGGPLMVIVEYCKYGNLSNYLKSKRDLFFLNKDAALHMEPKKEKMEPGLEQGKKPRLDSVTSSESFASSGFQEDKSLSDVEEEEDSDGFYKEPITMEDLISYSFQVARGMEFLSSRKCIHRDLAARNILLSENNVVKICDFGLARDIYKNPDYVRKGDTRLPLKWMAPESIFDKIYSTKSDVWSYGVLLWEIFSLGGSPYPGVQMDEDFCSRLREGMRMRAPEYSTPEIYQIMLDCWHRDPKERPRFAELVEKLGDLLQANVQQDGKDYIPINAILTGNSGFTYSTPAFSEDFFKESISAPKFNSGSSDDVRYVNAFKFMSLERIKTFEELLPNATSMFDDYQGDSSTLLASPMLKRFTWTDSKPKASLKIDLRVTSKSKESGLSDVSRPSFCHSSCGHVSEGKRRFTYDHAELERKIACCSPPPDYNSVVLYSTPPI
How it was run: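 Cell-free assay of recombinant human VEGFR1 kinase with substrate, measured 1 h after dosing; fluorescence with electrophoretic mobility-shift separation of substrate and product, referenced to DMSO; primary screen at 25 uM in duplicate, actives then run in concentration series.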

[4] = target: human Sirtuin 3 (SIRT3), SIRT3 (gene 23410) (UniProt Q9NTG7); experiment: NVS_ENZ_hSIRT3: NovaScreen (NVS) Enzymatic Assay for human Sirtuin 3 (SIRT3) (AID 2283222)
human Sirtuin 3 (SIRT3), SIRT3 (gene 23410), sequence (Q9NTG7 whole entry, looked up): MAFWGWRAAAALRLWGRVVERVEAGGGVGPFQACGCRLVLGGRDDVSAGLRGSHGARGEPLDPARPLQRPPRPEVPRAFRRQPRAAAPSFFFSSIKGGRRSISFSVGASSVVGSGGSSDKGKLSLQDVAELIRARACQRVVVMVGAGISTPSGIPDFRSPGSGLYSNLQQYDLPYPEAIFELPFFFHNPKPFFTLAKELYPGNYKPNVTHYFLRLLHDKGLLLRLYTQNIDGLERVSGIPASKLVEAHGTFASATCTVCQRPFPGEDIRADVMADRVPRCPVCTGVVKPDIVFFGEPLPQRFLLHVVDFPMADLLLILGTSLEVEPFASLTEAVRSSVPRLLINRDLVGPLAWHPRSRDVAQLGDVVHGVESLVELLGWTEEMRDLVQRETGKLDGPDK
Method: as §1, with “NVS_ENZ_hSIRT3” for “NVS_ENZ_hPDE5”, “plate.NVS_ENZ_hSIRT3” for “plate.NVS_ENZ_hPDE5”, “NVS_ENZ_hSIRT3,” for “NVS_ENZ_hPDE5,”, “SIRT3.” for “PDE5A.”, “hydrolase” for “esterase”, “protein deacetylase.” for “phosphodiesterase.”

[5] = target: human Vascular Endothelial Growth Factor Receptor 3 (VEGFR3), FLT4 (gene 2324) (UniProt P35916); experiment: NVS_ENZ_hVEGFR3: NovaScreen (NVS) Enzymatic Assay for human Vascular Endothelial Growth Factor Receptor 3 (VEGFR3) (AID 2283229)
human Vascular Endothelial Growth Factor Receptor 3 (VEGFR3), FLT4 (gene 2324), sequence (P35916 whole entry, looked up): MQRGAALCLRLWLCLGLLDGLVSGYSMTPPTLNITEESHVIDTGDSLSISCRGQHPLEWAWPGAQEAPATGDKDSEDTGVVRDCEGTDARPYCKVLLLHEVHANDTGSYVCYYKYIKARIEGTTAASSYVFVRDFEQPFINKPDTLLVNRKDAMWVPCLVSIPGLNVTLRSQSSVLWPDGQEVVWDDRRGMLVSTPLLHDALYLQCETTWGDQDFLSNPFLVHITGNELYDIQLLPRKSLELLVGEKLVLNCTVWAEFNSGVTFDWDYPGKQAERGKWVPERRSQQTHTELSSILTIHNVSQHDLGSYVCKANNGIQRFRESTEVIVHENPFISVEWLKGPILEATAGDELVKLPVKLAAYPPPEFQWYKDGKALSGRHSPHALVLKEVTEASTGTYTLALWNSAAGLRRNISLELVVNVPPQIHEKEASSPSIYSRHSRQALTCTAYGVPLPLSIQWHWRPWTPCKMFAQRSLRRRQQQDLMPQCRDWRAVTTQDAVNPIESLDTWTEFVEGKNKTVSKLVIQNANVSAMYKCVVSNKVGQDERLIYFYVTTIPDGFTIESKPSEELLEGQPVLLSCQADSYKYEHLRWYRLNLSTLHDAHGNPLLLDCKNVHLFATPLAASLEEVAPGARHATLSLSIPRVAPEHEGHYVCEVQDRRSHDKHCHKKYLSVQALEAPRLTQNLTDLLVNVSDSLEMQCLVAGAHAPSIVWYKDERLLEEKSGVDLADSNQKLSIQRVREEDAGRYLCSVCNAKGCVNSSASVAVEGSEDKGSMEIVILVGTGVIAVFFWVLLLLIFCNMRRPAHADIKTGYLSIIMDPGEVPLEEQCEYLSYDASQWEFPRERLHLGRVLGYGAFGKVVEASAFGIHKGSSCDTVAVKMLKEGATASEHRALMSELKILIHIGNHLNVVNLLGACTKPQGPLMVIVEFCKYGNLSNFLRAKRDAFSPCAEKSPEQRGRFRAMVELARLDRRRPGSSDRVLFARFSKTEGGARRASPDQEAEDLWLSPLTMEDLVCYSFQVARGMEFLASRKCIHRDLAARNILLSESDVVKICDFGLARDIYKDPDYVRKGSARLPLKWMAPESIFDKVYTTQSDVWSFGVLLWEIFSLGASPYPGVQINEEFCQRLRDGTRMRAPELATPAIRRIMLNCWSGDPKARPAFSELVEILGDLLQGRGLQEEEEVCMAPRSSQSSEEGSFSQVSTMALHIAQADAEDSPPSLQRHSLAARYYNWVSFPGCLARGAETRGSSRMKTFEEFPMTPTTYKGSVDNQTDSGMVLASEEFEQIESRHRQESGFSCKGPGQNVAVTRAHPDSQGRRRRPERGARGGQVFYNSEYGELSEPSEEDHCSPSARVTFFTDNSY
How it was run: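 Cell-free recombinant VEGFR3 kinase reaction with fluorescent substrate, read 1 h after dosing by electrophoretic mobility shift separation of substrate and product. Single-concentration duplicate screen at 25 uM, then concentration-response up to 50 uM; loss of activity versus DMSO.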

[6] = target: human Vascular Endothelial Growth Factor Receptor 2 (VEGFR2), KDR (gene 3791) (UniProt P35968); experiment: NVS_ENZ_hVEGFR2: NovaScreen (NVS) Enzymatic Assay for human Vascular Endothelial Growth Factor Receptor 2 (VEGFR2) (AID 2283230)
How it was run: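 Cell-free recombinant VEGFR2 kinase, fluorescent substrate with electrophoretic mobility-shift separation; read 1 h after dosing. Screened at 25 uM in duplicate, hits to concentration-response up to 50 uM; loss-of-signal versus DMSO.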

[7] = target: guinea pig Leukotriene D4 Receptor (LTD4), CYSLTR1 (gene 100135514) (UniProt Q2NNR5); experiment: NVS_GPCR_gLTD4: NovaScreen (NVS) G Protein-Coupled Receptor Assay for guinea pig Leukotriene D4 Receptor (LTD4) (AID 2283248)
guinea pig Leukotriene D4 Receptor (LTD4), CYSLTR1 (gene 100135514), sequence (Q2NNR5 whole entry, looked up): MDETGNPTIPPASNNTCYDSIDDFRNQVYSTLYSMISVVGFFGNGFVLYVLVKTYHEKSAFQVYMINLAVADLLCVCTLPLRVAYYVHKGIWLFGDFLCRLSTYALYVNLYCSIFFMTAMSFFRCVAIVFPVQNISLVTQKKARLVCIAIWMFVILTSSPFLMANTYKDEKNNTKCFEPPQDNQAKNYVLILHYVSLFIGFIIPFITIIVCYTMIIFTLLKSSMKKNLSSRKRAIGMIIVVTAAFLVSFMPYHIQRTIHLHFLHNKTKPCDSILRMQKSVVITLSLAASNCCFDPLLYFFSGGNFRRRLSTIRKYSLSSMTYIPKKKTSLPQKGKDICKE
How it was run: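 Radioligand displacement on guinea pig lung membranes, 1 h incubation, filtration and scintillation counting; DMSO as negative control. Duplicate 25 uM primary screen, then singleton concentration-response up to 50 uM.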

O=[N+]([O-])c1ccc(O)cc1C(F)(F)F
outcome [1]: inactive | outcome [2]: inactive

Oc1c(Cl)cc(Cl)c(Cl)c1Cc1c(O)c(Cl)cc(Cl)c1Cl
AC50 [3]: 2.93 µM (active) | AC50 [2]: 15.6 µM (active)

O=[N+]([O-])c1cccc(Cl)c1
outcome [3]: inactive

CS(=O)(=O)OCCCCOS(C)(=O)=O
outcome [4]: inactive

CCOC(=O)[C@@H](C)Oc1ccc(Oc2nc3ccc(Cl)cc3o2)cc1
outcome [5]: inactive

[O-]n1ccccc1=S.[O-]n1ccccc1=S.[Zn+2]
outcome [5]: inactive | outcome [6]: inactive

COC(=O)c1ccc([N+](=O)[O-])cc1
outcome [7]: inactive

O=C1c2ccccc2C(=O)c2c(O)ccc(O)c21
outcome [7]: inactive
